Bioassay records (PubChem)
A selection: hits, their analogues and other compounds. The true share with any hit is near 3%.
TRAIL sens C8: caspase-8 TRAIL sensitization | NB7+C8 cells + TRAIL, ATPlite viability luminescence | inhibition (viability loss, TRAIL sensitization), % at 10 µM | 360,000 compounds, 1% hits;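 active = compounds causing at least 50% loss of cell viability in the single-dose screen, relative to plate controls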
PPC-1+TRAIL kill: PPC-1 cancer cell killing with TRAIL present; PPC-1 cells + TRAIL, ATPLite viability luminescence; cell killing (% activity), % at 4 µM or 5 µM; 220,000 compounds, 0.41% hits; AID 1443;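 active = cell killing above 50% in the first pass at 4 µM, then a duplicate retest at 5 µM averaging 50% or more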;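 note: plate controls were cells with TRAIL plus DMSO for no effect and medium-only wells lacking cells for full effect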
SENP8 block-1: SENP8 protease inhibition; purified SENP8, Z-RLRGG-aminoluciferin cleavage, luminescence; inhibition, % at 10 µM; AID 2540; 330,000 compounds, 1.2% hits; in the data active = inhibition above about 50%
Target sequence (Q96LD8 whole entry, looked up): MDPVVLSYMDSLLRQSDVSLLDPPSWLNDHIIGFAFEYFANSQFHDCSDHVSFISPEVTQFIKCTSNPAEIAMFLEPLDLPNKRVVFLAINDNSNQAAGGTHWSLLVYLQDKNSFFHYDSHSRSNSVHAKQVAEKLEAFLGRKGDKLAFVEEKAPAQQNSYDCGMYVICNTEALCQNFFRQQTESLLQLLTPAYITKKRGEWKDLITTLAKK
SENP6 inh: inhibitors of human SENP6 protease | Recombinant SENP6 catalytic domain, aminoluciferin luminescence | inhibition, % at 10 µM | 330,000 compounds, 1.8% hits | AID 2599;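 active = inhibition above about 50% at the single tested dose, limit read from the data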;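 note: plate controls were DMSO wells with enzyme for no effect and DMSO wells lacking enzyme for full effect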
Target sequence (Q9GZR1 628-1112 limits assumed): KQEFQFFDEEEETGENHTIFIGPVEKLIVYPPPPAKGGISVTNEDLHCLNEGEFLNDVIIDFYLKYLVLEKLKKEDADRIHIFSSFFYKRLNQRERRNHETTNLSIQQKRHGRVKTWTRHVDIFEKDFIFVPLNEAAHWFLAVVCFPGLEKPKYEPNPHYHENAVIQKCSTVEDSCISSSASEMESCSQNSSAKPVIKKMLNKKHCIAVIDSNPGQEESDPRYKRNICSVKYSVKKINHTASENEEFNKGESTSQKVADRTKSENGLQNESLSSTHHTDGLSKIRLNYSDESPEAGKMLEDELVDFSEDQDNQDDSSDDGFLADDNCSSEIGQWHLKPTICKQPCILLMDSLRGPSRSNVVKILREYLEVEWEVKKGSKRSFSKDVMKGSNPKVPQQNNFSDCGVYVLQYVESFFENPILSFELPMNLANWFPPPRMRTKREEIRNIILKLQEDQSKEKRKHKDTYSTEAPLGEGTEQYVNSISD
SENP7 inh: SENP7 protease inhibition; recombinant SENP7, Z-RLRGG-aminoluciferin luminescence, 40 min; 330,000 compounds, 1.5% hits; Q9BQF6; inhibition, % at 5 µM;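 active = inhibition above about 50% at the single test dose, limit read from the data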;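 note: plate controls were DMSO with enzyme for no effect and no enzyme buffer wells for full effect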
SENP8 block-2: inhibitors of human SENP8 protease. Q96LD8. AID 602440. recombinant SENP8, Nedd8 substrate fluorescence. inhibition, % at 20 µM. 360,000 compounds, 0.64% hits; in the data active = inhibition mostly above about 40%, no sharp cut-off; inactive = mostly below about 27%
SENP8 confirm: confirmation of human SENP8 protease inhibitors | inhibition, % at 12.5 µM | Recombinant SENP8, Z-RLRGG-aminoluciferin luminescence, 60 min | 6,200 compounds, 40% hits | AID 488912 | shares compounds with SENP7 inh;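 active = mean inhibition across replicates above about 50%, limit read from the data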
SENP6 conf: human SENP6 inhibition, confirmed; shares compounds with SENP7 inh; recombinant SENP6, Z-RLRGG-aminoluciferin luminescence; inhibition, % at 12.5 µM; 6,200 compounds, 58% hits; AID 488915
SENP7 conf: human SENP7 inhibition, confirmed; shares compounds with SENP7 inh; recombinant SENP7, Z-RLRGG-aminoluciferin luminescence, 40 min; inhibition, % at 12.5 µM; 6,200 compounds, 69% hits
Casp3 select: inhibits human caspase-3 in SENP selectivity test | shares compounds with SENP7 inh | purified caspase-3, Z-DEVD-aminoluciferin luminescence, 60 min | inhibition, % at 12.5 µM | 6,200 compounds, 60% hits | AID 488918;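 active = mean inhibition above about 50%, limit read from the data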;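 note: plate controls were enzyme with DMSO for no effect and wells without caspase-3 for full effect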
SENP luc ctr: interferes with luciferase luminescence in SENP counter-screen; 6,200 compounds, 39% hits; Pre-incubated SENP8/Z-RLRGG-aminoluciferin, luciferase luminescence interference; AID 488919; inhibition, % at 12.5 µM; shares compounds with SENP7 inh;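 active = mean inhibition above about 50% when retested at one dose, limit read from the data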;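 note: plate controls were DMSO wells with completed reaction for no effect and substrate without enzyme for full effect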
* hit, by the source's call; · = not tested or not shown.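 Rule for the calls, unless noted: active = mean inhibition above about 50% in the one-dose retest (limit read from the data); inactive = the rest.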

SMILES	TRAIL sens C8	PPC-1+TRAIL kill	SENP8 block-1	SENP6 inh	SENP7 inh	SENP8 block-2	SENP8 confirm	SENP6 conf	SENP7 conf	Casp3 select	SENP luc ctr
COc1ccc(NC(=O)c2scc(S(=O)(=O)C(C)C)c2N)cc1	14.0	2.9	58.7*	66.0*	86.3*	0.0	68.4*	66.1*	88.8*	82.4*	67.6*
COc1ccc(Cl)cc1S(=O)(=O)N1CCN(C(=O)c2n[nH]c(=O)c3ccccc23)CC1	12.6	·	-1.9	12.2	6.8	5.4	·	·	·	·	·
C(=N\N=C\c1ccccc1)/c1ccccc1	-6.9	35.8	65.1*	83.0*	69.5*	5.4	-2.2	66.9*	94.3*	62.3*	10.4
O=C(c1ccc([N+](=O)[O-])cc1[N+](=O)[O-])N1CCc2ccccc21	0.6	·	6.4	3.3	3.8	17.7	·	·	·	·	·
O=C(OCc1nc2ccccc2s1)c1ccccc1O	1.5	15.8	84.6*	91.9*	86.2*	2.6	88.7*	90.5*	97.7*	83.3*	74.3*
C=CCNC(=O)C1CC(=O)N(c2ccc(OCc3ccc(F)cc3)cc2)C1 (centres undefined)	-3.3	·	79.4*	92.1*	91.0*	7.9	64.7*	86.4*	96.1*	88.1*	23.1
CCOc1ccc(-c2nc(CCl)cs2)cc1	14.5	23.7	28.1	51.6*	8.2	-23.5	53.6*	69.7*	90.6*	66.9*	45.7
O=C(CCc1ccc(S(=O)(=O)N2CCOCC2)cc1)Nc1nc(COc2ccccc2)cs1	29.4	9.4	-1.6	1.2	5.0	16.7	·	·	·	·	·
CCn1ccc(C(=O)Nc2cccc(Cl)c2)n1	12.8	-4.2	4.6	-4.7	19.2	12.0	·	·	·	·	·
COc1ccc(Cl)cc1NC(=S)N(Cc1ccc(C(=O)O)cc1)Cc1ccc(OC)c(OC)c1	-5.5	14.0	10.7	4.1	0.4	14.3	·	·	·	·	·
Cc1nc(NC(=O)c2cc3c(s2)CCCCC3)sc1C(=O)N(C)C	23.3	-4.3	0.1	1.9	14.2	-127.3	·	·	·	·	·
Cc1cccc(CN2[C@@H](CC(C)C)COCCS2(=O)=O)c1	0.6	·	-12.4	-7.0	8.9	12.8	·	·	·	·	·
Cc1ccc(-c2nc3cc(NC(=O)C(C)C)ccc3o2)cc1	46.4	36.0	34.5	75.5*	83.5*	-490.6	0.6	5.5	7.1	13.1	9.7
O=C(CCl)Nc1cccc(Oc2cnccn2)c1	10.7	·	0.1	9.2	10.7	11.3	·	·	·	·	·
Cn1c(=O)c2c([nH]c(=S)n2Cc2ccc(Cl)cc2)n(C)c1=O	12.4	·	3.7	6.4	2.2	8.8	·	·	·	·	·
COC(=O)c1sccc1NC(=O)Cc1ccc(Br)cc1	2.4	18.3	39.7	58.6*	21.4	11.3	59.9*	56.0*	47.6	47.9	40.4
CC(C)Oc1ccc(C(=O)Nc2ccc([N+](=O)[O-])cc2)cc1	2.5	12.4	26.1	61.1*	85.8*	35.3	19.2	28.3	14.6	23.3	-0.7
CC(=O)c1c(C)oc2ccc(OCc3ccccc3)cc12	-5.5	·	34.2	55.0*	33.2	10.0	30.9	28.9	68.0*	24.3	15.5
CCOC(=O)c1c(C)[nH]c(N=Nc2ccccc2Cl)c1C	-9.1	24.0	16.6	-1.7	30.8	34.9	·	·	·	·	·
CCOC(=O)COc1cc(N)c(Cl)cc1Cl	-1.3	11.3	79.5*	-38.5	0.5	-13.8	2.3	-1.0	-3.6	-1.2	-6.5
CC(NC(=O)COc1ccc(S(=O)(=O)N2CCCC2)cc1)c1ccccc1 (centres undefined)	-1.0	·	0.7	-22.2	-9.3	12.1	·	·	·	·	·
CN(C)c1ccc(C2NC(=O)c3ccccc3N2)cc1 (centres undefined)	65.5*	·	86.7*	90.6*	93.1*	-272.1	13.2	5.6	2.3	13.1	15.1
Cc1nc(Cl)cc(N/N=C/c2ccc(O)cc2O)n1	6.0	·	93.1*	97.1*	94.5*	-8.8	91.9*	92.3*	100.3*	92.2*	91.6*
CC(C)c1ccc(/C=C2\SC(=O)N(CC(=O)NC3CCS(=O)(=O)C3)C2=O)cc1 (centres undefined)	38.8	·	-0.8	18.6	0.5	25.4	·	·	·	·	·
Cc1ccc(NC2=Nc3ccccc3CS2)cc1	55.1*	46.3	75.0*	82.9*	92.0*	27.3	49.7	82.6*	94.9*	85.1*	5.8
SMILES	TRAIL sens C8	PPC-1+TRAIL kill	SENP8 block-1	SENP6 inh	SENP7 inh	SENP8 block-2	SENP8 confirm	SENP6 conf	SENP7 conf	Casp3 select	SENP luc ctr
CCOC(=O)c1c(C)oc2c1c(C=NCCC(=O)O)c(O)c1ccccc12	-5.7	18.0	66.0*	76.8*	26.1	31.5	-18.1	43.6	19.5	-2.6	2.3
CC(C)(C)C(=O)NC(=S)Nc1ccc(S(=O)(=O)Nc2nccs2)cc1	4.2	-2.0	1.8	-6.0	3.9	3.3	·	·	·	·	·
CCOC(=O)c1c(C)oc2c1c(C=NC1CCS(=O)(=O)C1)c(O)c1ccccc12 (centres undefined)	-6.9	8.6	·	·	·	7.1	·	·	·	·	·
COc1ccccc1N1C(=O)N(C(C)=O)C2C1Nc1ccccc1N2C (centres undefined)	7.1	-5.9	45.7	69.6*	-4.9	-23.1	0.9	1.6	1.3	2.7	-3.8
CCC(C)c1ccc(OCc2ccc(C(=O)O)o2)cc1 (centres undefined)	-8.5	·	94.2*	95.5*	79.8*	13.5	3.1	98.3*	102.3*	47.8	97.5*
CCOC(=O)c1c(C)[nH]c(C(=O)OCC(=O)c2ccccc2)c1C	39.7	·	42.2	51.0*	39.0	-7.3	46.1	43.5	76.1*	34.7	17.2
O=C(NCCN1CCOCC1)c1ccncc1	-30.8	-15.5	-2.9	11.3	4.1	-0.1	·	·	·	·	·
Cc1ccc(NC(=O)c2cc(=O)[nH]c3ccccc23)cc1	-11.3	·	2.8	-13.7	1.5	17.2	·	·	·	·	·
C[C@@H]1CN([C@@H](C)CO)C(=O)CCCn2nncc2CO[C@@H]1CN(C)S(=O)(=O)c1ccc2ccccc2c1	8.1	·	·	·	·	14.1	·	·	·	·	·
Cc1cccc(C(=O)N/N=C/c2ccc(OC3CSC3)cc2)c1	-1.2	-3.0	-9.1	-35.2	0.2	-1.0	·	·	·	·	·
O=C(Nc1ccc(Cl)cc1Cl)c1ccc2c(c1)OCCO2	52.7*	·	89.8*	92.8*	92.4*	7.5	65.8*	84.5*	95.0*	88.1*	46.6
COc1ccc(C(=O)c2nccc3cc(OC)c(OC)cc23)cc1OC	-11.8	·	95.1*	88.8*	92.0*	65.0*	86.2*	92.3*	81.0*	48.8	2.4
CC(=O)N(C)c1ccc(N=Cc2cc3c(cc2[N+](=O)[O-])OCO3)cc1	2.6	·	17.8	41.5	12.6	-132.5	·	·	·	·	·
